Bioassay records (PubChem)
Cruzain inh noDet: blocks cruzain activity in detergent-free assay | hit rate 2.3% among 200,000 | Potency, µM, for inactives: max response, negative = inhibition, most hits filed as inhibitors | purified cruzain, Z-FR-AMC fluorescence, no detergent | AID 1476;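 further: plate controls were enzyme without inhibitor for no effect and buffer without enzyme for full effect; nearly all actives have a fitted effect of over 40% in size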
Target sequence (P25779 123-467 limits assumed): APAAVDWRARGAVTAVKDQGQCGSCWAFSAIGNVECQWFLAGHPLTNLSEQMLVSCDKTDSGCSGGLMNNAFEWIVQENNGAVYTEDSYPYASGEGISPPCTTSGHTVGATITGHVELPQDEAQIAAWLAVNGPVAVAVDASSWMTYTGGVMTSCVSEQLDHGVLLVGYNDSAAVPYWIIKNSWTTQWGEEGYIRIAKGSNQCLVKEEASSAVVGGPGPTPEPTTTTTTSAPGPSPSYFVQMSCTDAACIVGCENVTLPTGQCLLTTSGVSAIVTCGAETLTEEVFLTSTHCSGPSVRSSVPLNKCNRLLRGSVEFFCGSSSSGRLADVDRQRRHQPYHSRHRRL
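Purified cruzain at 1.5 nM, pre-incubated 15 min with compound at room temperature in 100 mM sodium acetate pH 5.5, 5 mM DTT, 0.00005% Triton X-100. Reaction started with 2 uM Z-FR-AMC; AMC fluorescence increase over 60 s gives rate.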
Cruzain Triton: cruzain (T. cruzi) inhibition with detergent; P25779; purified cruzain, Z-FR-AMC fluorescence, 0.01% Triton; Potency, µM, for inactives: max response, negative = inhibition, usual class: inhibitors; hit rate 0.43% among 200,000; AID 1478;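 further: plate controls were neutral wells for no effect and buffer without enzyme for full effect; nearly all actives have a fitted effect of over 40% in size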
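Sodium acetate buffer (100 mM, pH 5.5) containing 5 mM DTT and 0.01% Triton X-100 hosted 1.5 nM cruzain and test compound for 15 min at room temperature. Cleavage of 2 uM Z-FR-AMC was then tracked by fluorescence.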
* hit, by the source's call. Most compounds without a hit are left out; they make up all but 2.6% or so of the library. The call rests on the fitted dose curve; in most records, active means well fitted curve in the direction sought with a large enough effect; inconclusive means small, poorly fitted or top-dose-only effect, or another doubt; inactive means no such curve, though single readings can be large; an effect the other way counts as inactive or inconclusive. Potency means the concentration at half of the fitted maximal effect.

What do the screens show for `CC1=C(c2ccc(F)cc2)S(=O)(=O)NC1=NCc1ccccc1Cl`?
Cruzain inh noDet: 19%; Cruzain Triton: 4%

What do the screens show for `Cc1ccc(-n2ncc3c(NC4CCCC4)ncnc32)cc1`?
Cruzain inh noDet: -4%; Cruzain Triton: -1%

Results for O=C(Nc1ccc(Cl)cc1)Nc1nc(-c2sccc2Br)cs1 ?
Cruzain inh noDet: 10µM*; Cruzain Triton: 6%

What do the screens show for `Cc1ccc(-c2c(C)n3c4c(=O)n(C)c(=O)n(C)c4nc3n2CCCO)cc1`?
Cruzain inh noDet: inconclusive; Cruzain Triton: -3%

How did COc1ccc(CNC(=O)CCC2N=C3c4ccccc4N=C(SCc4ccc(F)cc4)N3C2=O)cc1 (stereo unspecified) do in these assays?
Cruzain inh noDet: inconclusive; Cruzain Triton: -5%

Results for O=c1c(-c2cc(F)cc(F)c2)nc2cncnc2n1Cc1ccccc1Cl ?
Cruzain inh noDet: 25µM*; Cruzain Triton: -7%

What do the screens show for `Cc1cc(C)cc(NC(=O)COc2ccc3c(C)c(Cc4ccccc4)c(=O)oc3c2)c1`?
Cruzain inh noDet: inconclusive; Cruzain Triton: -6%

Results for Cc1cccc(N2CCN(C(=O)Cn3c(=O)c4cccn4c4ccc(F)cc43)CC2C)c1 (stereo unspecified) ?
Cruzain inh noDet: 5%; Cruzain Triton: -1%

How did Cc1cccc(NC(=O)c2ccc3oc(=O)c(S(=O)(=O)c4ccc(F)cc4)cc3c2)c1C do in these assays?
Cruzain inh noDet: 23%; Cruzain Triton: -1%

How did COc1ccc(/C=N/n2cc(-c3ccccc3)nc2N)cc1 do in these assays?
Cruzain inh noDet: inconclusive; Cruzain Triton: -5%

How did Cc1ccc2c(c1)c1c3n2CCN(C(=O)c2cccc(C(F)(F)F)c2)C3CCC1 (stereo unspecified) do in these assays?
Cruzain inh noDet: 0.63µM*; Cruzain Triton: -5%

How did CCOC(=O)c1c(NC(=O)CSc2nc3ccccc3c(=O)n2-c2ccc(F)cc2)sc(C(C)=O)c1C do in these assays?
Cruzain inh noDet: 7.9µM*; Cruzain Triton: -5%

Results for Cc1nc(SCC(=O)Nc2ccc3c(c2)OCO3)c(C#N)c2c1CCCC2 ?
Cruzain inh noDet: -9%; Cruzain Triton: -1%

What do the screens show for `Cc1ccc(C)n1NC(=O)c1ccc(Cl)cc1Cl`?
Cruzain inh noDet: 13µM*; Cruzain Triton: -2%

How did CCOC(=O)c1cccc(NC(=O)c2cc3c(Cl)nc4ccc(C)cc4c3s2)c1 do in these assays?
Cruzain inh noDet: -24%; Cruzain Triton: 7%

What do the screens show for `CC(C)c1ccc(C2CC(=O)N3CN(C)CSC3=C2C#N)cc1` (stereo unspecified)?
Cruzain inh noDet: -4%; Cruzain Triton: 1%

How did CC(=O)c1cccc(NC(=O)C(OC(=O)c2ccccc2NS(=O)(=O)c2cccs2)c2ccccc2)c1 (stereo unspecified) do in these assays?
Cruzain inh noDet: 7.9µM*; Cruzain Triton: -3%

How did C/C(=N\NC(=S)NC(C)C)c1ccc(Cl)s1 do in these assays?
Cruzain inh noDet: -10%; Cruzain Triton: -11%

Results for O=c1c2ccccc2n2c(-c3ccccc3F)nnc2n1CCc1ccccc1 ?
Cruzain inh noDet: inconclusive; Cruzain Triton: -8%

Results for Cn1cc(-c2cc3n(n2)CCC(=O)N3CC(=O)NCc2ccc(Cl)cc2)c2ccccc21 ?
Cruzain inh noDet: inconclusive; Cruzain Triton: -3%

What do the screens show for `CCn1c(C(=O)NCc2cc(Br)ccc2OC)cc2oc3ccccc3c21`?
Cruzain inh noDet: 32µM*; Cruzain Triton: -5%

Results for Cc1ccc(NC(=O)C(OC(=O)c2ccc(C=O)cc2)c2ccccc2)cc1Cl (stereo unspecified) ?
Cruzain inh noDet: 25µM*; Cruzain Triton: -9%

Results for Cc1ccc(CN2CCSc3ccc(C(=O)Nc4ccc(C)cc4)cc32)cc1 ?
Cruzain inh noDet: 10µM*; Cruzain Triton: 0%

How did COc1cc(SC#N)ccc1N=Cc1c(C)[nH]n(-c2ccc(Cl)cc2)c1=O do in these assays?
Cruzain inh noDet: 20µM*; Cruzain Triton: 0%

What do the screens show for `COc1ccc(NC(=O)CCC(=O)OC(C(=O)c2ccccc2)c2ccccc2)cc1` (stereo unspecified)?
Cruzain inh noDet: -8%; Cruzain Triton: -12%

Results for Cc1ccccc1NS(=O)(=O)c1cc(C(=O)NCCC2=CCCCC2)ccc1Cl ?
Cruzain inh noDet: -1%; Cruzain Triton: -2%

What do the screens show for `Cc1ccc(NC(=O)C2CCCN2S(=O)(=O)c2cccc3cccnc23)cc1C` (stereo unspecified)?
Cruzain inh noDet: 5%; Cruzain Triton: -3%

Results for CCc1ccc(NC(=O)CSc2nc3n[nH]c(C)c3c(=N)n2-c2ccccc2C)cc1 ?
Cruzain inh noDet: -25%; Cruzain Triton: -2%

What do the screens show for `CCN(CC)c1ccc(C(=O)OCC(=O)Nc2cc3oc4ccccc4c3cc2OC)cc1`?
Cruzain inh noDet: 13µM*; Cruzain Triton: -17%

How did O=C(CSc1nc2c(sc3ccccc32)c(=O)n1-c1ccccc1)NCc1ccco1 do in these assays?
Cruzain inh noDet: inconclusive; Cruzain Triton: -14%
